# This is a sample that favours compounds with a hit; in the whole collection about 7.8% have one here.
# LASV entry inh – qHTS for Inhibitors of binding or entry into cells for Lassa Virus | hit rate 1.2% among 300,000 | Potency, µM (top dose mostly 37.9 µM), for inactives: at the top dose activity change, negative = inhibition, usual class: inhibitors | Lassa virus pseudotype entry inhibition, cell reporter; calls by dose curve; tested in HEK293 cells; also: potency is read from the fitted curve at half-maximal effect; nearly all actives have a fitted effect of over 50% in size
# MARV entry inh – qHTS for inhibitors of binding or entry into cells for Marburg Virus; Marburg virus pseudotyped entry inhibition, cell reporter; Potency, µM (titrated, usually from 37.8 µM), inactives show at the highest dose activity change, negative = inhibition, most hits filed as inhibitors; hit rate 1.8% among 300,000; AID 540276, 2011; calls by dose curve; tested in HEK293 cells; also: potency is read from the fitted curve at half-maximal effect
# HCMV antiviral – qHTS Assay for inhibitors of the human cytomegalovirus (HCMV); activity change, negative = inhibition, % at 57.5 µM; hit rate 4.5% among 410,000; HFF cells, HCMV-luciferase reporter, 72 h; hits give low values; in the data active = activity change below about -60%; inconclusive = no clear call, values can overlap the other calls; inactive = above about -39%
#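 Inhibition of viral replication was scored as loss of reporter luminescence in HFFs infected with HCMV-luciferase (MOI 1 PFU/cell) for 72 h; compounds tested at 2 doses, normalized to buffer and Salinomycin controls.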
# HCV inhibitor – qHTS Assay for Inhibitors of Hepatitis C Virus (HCV); Huh7.5.1 HCVcc-Cre infection, luciferase reporter, 44 h; Potency, µM (series often up to 41.8 µM), for inactives: at the top dose activity change, negative = inhibition, usual class: inhibitors; hit rate 3.4% among 340,000; active = well fitted inhibition curve with a large enough effect; inconclusive = small, poorly fitted or top-dose-only effect, or another doubt; inactive = no such curve, though single readings can be large or run the other way; also: potency is read from the fitted curve at half-maximal effect
#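 Seed cells (1,000/well) for 4 h; treat with compound and infect with HCVcc-Cre, moi about 0.5. Incubate 44 h, then detect luciferase activity.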
# Vaccinia mCherry – qHTS for Stage-Specific Inhibitors of Vaccinia Orthopoxvirus: mCherry Reporter Primary qHTS; Vaccinia virus mCherry reporter infection, fluorescence; hit rate 0.63% among 310,000; Potency, µM (top dose mostly 36.5 µM), for inactives: at the highest dose activity change, negative = inhibition, actives largely listed as inhibitors; calls by dose curve; tested in A549 cells; also: potency is read from the fitted curve at half-maximal effect; nearly all actives have a fitted effect of over 35% in size
# Vaccinia Venus – qHTS for Stage-Specific Inhibitors of Vaccinia Orthopoxvirus: Venus Reporter Primary qHTS | Vaccinia virus Venus reporter expression, fluorescence | Potency, µM (series often up to 36.5 µM), without a hit: at the top dose activity change, negative = inhibition, actives largely listed as inhibitors | hit rate 0.46% among 330,000; calls by dose curve; tested in A549 cells; also: potency is read from the fitted curve at half-maximal effect; nearly all actives have a fitted effect of over 30% in size
# An asterisk follows results filed as active; i = inactive; u = inconclusive; x = not tested or not shown; ! = repeats disagree; [ ] = another dose, or the depositor's remark. % is scaled to controls: 0 for no effect and ±100 for the full control effect.
SMILES,LASV entry inh,MARV entry inh,HCMV antiviral,HCV inhibitor,Vaccinia mCherry,Vaccinia Venus
COc1cc(/C(C)=N/NC(=S)NC(C)C)cc(OC)c1OC,-18%,u,-102*,-7%,-25%,-25%
CCc1ccc(NC(=O)CN2C(=O)C3CCCN3c3ccc(S(=O)(=O)N(CC)CC)cc32)cc1 (centres undefined),-5%[46.1 µM],x,7,x,-3%,-7%
Cc1cc2nccc(-c3ccc(Cl)cc3Cl)n2n1,x,x,-70*,u,x,x
Cc1cc(Cl)n2nc(C)c(-c3ccc(Cl)cc3)c2n1,16µM*,u,-7,u,u,14µM*
COc1ccc(/C=C/C(=O)NCC2Cc3cccc(-c4nc(C)cnc4C)c3O2)cc1OC (centres undefined),x,x,x,x,i,-9%
COC(=O)c1c(-c2cccs2)csc1NC(=O)c1ccc(C(C)(C)C)cc1,1%[46.1 µM],u,-12,x,1%[7.34 µM],-3%[7.34 µM]
CC1Cc2ccccc2N1C(=O)CSc1nc2c(c(=O)n(C)c(=O)n2C)n1Cc1ccc(F)cc1 (centres undefined),9%,16%,-106*,u,-22%,-7%
COc1ccc(NC(=O)COC(=O)c2cc(OC)c(OC)cc2NC(=O)c2ccco2)cc1OC,-15%,-5%,-66*,-23%,x,x
COc1ccc(-c2ccc3c(N)c(C(=O)NCc4ccc(Cl)cc4)sc3n2)cc1,-2%[46.1 µM],0%[46.1 µM],-39,x,-21%[7.34 µM],-14%[7.34 µM]
O=C(N/N=C1\C[C@@H](O)[C@@H](O)[C@@H]2[C@@H]3C(=O)N(Cc4ccc5c(c4)OCO5)C(=O)[C@@H]3CC[C@H]12)OCc1ccccc1,x,-2%[14.2 µM],x,x,x,x
CCn1c(=O)n(-c2ccc(F)cc2)c(=O)c2sc3ccccc3c21,1%[46.1 µM],3%[46.1 µM],3,x,-11%,1%
C=CC[n+]1c(/C=C2\C=Cc3cc(C)ccc3N2CC)ccc2ccccc21,7.3µM*,4.1µM*,-102*,2.5µM*,x,x
CC(=O)c1ccc(Nc2ccc3cc(S(=O)(=O)N4CCCC4)ccc3n2)cc1,-7%[46.1 µM],x,-11,x,-22%,-19%
COc1ccc(CCN(C)CCc2ccc(OC)c(OC)c2)cc1OC,-22%,5µM*!,-7,-21%,-13%,-7%
O=C(NCCc1cccnc1)c1cnn(-c2ncc3c(n2)-c2ccccc2CC3)c1C1CC1,x,x,x,x,-24%,-10%
CCCCC(=O)Nc1nc(-c2ccc(S(=O)(=O)N3CCOCC3)cc2)cs1,u,-25%,-90*,u,-1%,-19%
CCC(=O)N1c2ccccc2CC1C(=O)NCCc1ccc(OC)c(OC)c1 (centres undefined),5%[46.1 µM],x,14,x,1%,-5%
CCCNC(=O)c1ccc(Cn2cc(-c3ccc(C)cc3)ncc2=O)cc1,x,x,8,x,x,x
O=C(Nc1ccc(-c2nc3ccc(NC(=O)c4cccs4)cc3[nH]2)cc1)c1cccs1,u,u,-84*,u,10%,-21%
CCNC(=S)N/N=C(\C)c1ccc2ccccc2c1OC(F)F,u,u,-33,u,-20%,-7%
CCCCCCN(C(=O)CCl)c1ccccc1,x,x,-100*,5µM*,x,x
Cc1ccc(OCC(=O)N2CCN(c3nnc(-c4ccccc4)c4ccccc34)CC2)cc1,u,u,-83*,u,x,x
COc1ccc(N(Cc2ccccc2)C(=O)c2nc(S(C)(=O)=O)ncc2Cl)cc1,u,2%[46.1 µM],-101*,x,u,u
C/C(=N/Nc1nc(C)cc(-c2ccccc2)n1)c1ccco1,u,0%[46.1 µM],42,u,u,-18%
CC(C)Cc1nc2oc3c(NCC4CCCO4)ncnc3c2c2c1CCC2 (centres undefined),-24%,u,-13,14µM*,x,x
SMILES,LASV entry inh,MARV entry inh,HCMV antiviral,HCV inhibitor,Vaccinia mCherry,Vaccinia Venus
O=c1c2ccccc2nc(/C=C/c2ccc(O)cc2)n1-c1ccccc1O,x,x,-39,-22%,x,x
Cc1nnn(-c2nonc2N)c1C(=O)N/N=C/c1cccc2ccccc12,-3%,u,-65*,u,i,-6%
COc1cc(CNc2cccc3[nH]c(C(F)(F)F)nc23)cc(OC)c1,x,x,u,11µM*,x,x
Nc1c(N=Nc2ccc(-c3ccc(N=Nc4cc(S(=O)(=O)O)c5ccccc5c4N)cc3)cc2)cc(S(=O)(=O)O)c2ccccc12,u,14µM*,x,x,x,x
COc1ccc(-c2ccc(OC)c([C@H]3[C@H]4C=CC[C@@H](C)[C@@H]4C(=O)N3Cc3ccccc3)c2)cc1OC,x,x,37,-5%[8.37 µM],-17%,u
CCOc1ccc(-c2nc(CSCC(=O)NCc3ccc(Cl)cc3)c(C)o2)cc1,-2%[46.1 µM],x,-66*,x,u,u
CC(C)OCCCNc1ncnc2c1[nH]c1ccccc12,u,u,-75*,2.5µM*,x,x
COc1cc2c(cc1OC)C(C1C(=O)CC(C)(C)CC1=O)N(C(=O)CCl)CC2 (centres undefined),u,u,-39,4%,-2%,i
CCc1cc2c(nc1CC)CCN(CCC(C)=NO[C@@H]1O[C@H](COC(C)=O)[C@@H](OC(C)=O)[C@H](OC(C)=O)[C@@H]1OC(C)=O)C2,x,-19%[14.2 µM],x,x,x,x
Cc1cccc(CS(=O)(=O)c2ncc(Cl)c(C(=O)Nc3nnc(C(C)C)s3)n2)c1,u,u,-100*,11µM*,-7%,-6%
CCc1ccc(C2c3[nH]c4ccccc4c3CCN2C(=O)CN2CCN(CC)CC2)cc1 (centres undefined),u,13µM*,24,u,u,-29%
CC(=O)c1cccc(NC(=O)COC(=O)c2ccc(S(C)(=O)=O)c([N+](=O)[O-])c2)c1,x,x,-24,5µM*,-10%,-14%
O=C(NCc1ccc2c(c1)OCO2)c1ccccc1Cl,6%[46.1 µM],10%[46.1 µM],34,0%,-1%,12%
Cc1ccc(NC(=O)c2cc(=O)c3ccccc3o2)cc1,u,14%,14,u,x,x
CCCc1nc(SCC(=O)NC2CC2)c2c(C)c(C)sc2n1,2%[46.1 µM],18%[46.1 µM],55,-18%,i,-14%
COc1ccc(/C=N/NC(=O)Cc2cccs2)cc1,x,x,79,8%,x,x
Cc1ccc(C(C)C)c(OCC(=O)Nc2c(C(=O)c3ccc(F)cc3)oc3ccccc23)c1,-6%[46.1 µM],u,4,x,-1%,-11%
Cc1nc(NCc2ccco2)c2c(C)c(C)sc2n1,8%,u,-105*,10µM*,x,x
COc1ccc(C2=NN(C(=O)CN3CCCCC3)C(c3ccc(C)cc3)C2)cc1 (centres undefined),-20%,u,-39,0%,-13%,-23%
O=C(Nc1nc2ccccc2[nH]1)c1ccc(OC(F)F)cc1,u,u,33,u,-17%,-23%
O=C(Nc1ccccc1)Nc1ccc(Br)c(Cl)c1,-30%,-34%,-98*,13µM*,u,u
Cc1ccccc1NC(=O)COC(=O)c1ccc(S(C)(=O)=O)c([N+](=O)[O-])c1,21µM*,9.2µM*,-93*,u,-1%,-26%
Cc1ccc(C(C(=O)NCc2ccco2)N(C(=O)CNC(=O)c2cccs2)c2c(C)cc(C)cc2C)cc1 (centres undefined),u,u,-78*,u,-11%,-8%

# From PubChem BioAssay
